Records with an inconclusive call do not appear. Calls of active or inactive are those of the source. Unless noted, the call rests on the fitted dose curve; in most records, active means well fitted curve in the direction sought with a large enough effect in the repeat runs; inconclusive means weak or mixed curves; inactive means no such curve, though single readings can be large; an effect the other way counts as inactive or inconclusive.

Experiment [1] is described as follows: qHTS assay to identify small molecule antagonists of the estrogen receptor alpha (ER-alpha) signaling pathway using the BG1 cell line in the presence of 0.1 nM 17-beta-estradiol - cell viability counter screen (AID 1259241). Further: nearly all actives have a fitted effect of over 40% in size. Further: potency means the concentration at half of the fitted maximal effect. The method in brief:
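Viability in VM7Luc4E2 cells after 22 hr compound exposure under 0.1 nM 17beta-estradiol stimulation, by CellTiter-Fluor.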
A general note: qHTS replaces the single test concentration by a dilution series.

Experiment [2] is described as follows: qHTS assay to identify small molecule antagonists of the androgen receptor (AR) signaling pathway using the MDA cell line in the presence of 0.5 nM R1881 - cell viability counter screen (AID 1259242). Further: nearly all actives have a fitted effect of over 45% in size. Further: potency means the concentration at half of the fitted maximal effect. The method in brief: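 MDA-kb2 cells (human breast carcinoma, stably carrying MMTV-luciferase reporter) were exposed to compounds with 0.5 nM R1881 (final) for 16 hr at 37C, 0% CO2; viability then read as live-cell protease fluorescence (CellTiter-Fluor, 30 min) in the same wells.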

The target of experiment [3] is Androgen receptor (Homo sapiens) (UniProt P10275). Put plainly: qHTS assay to identify small molecule antagonists of the androgen receptor (AR) signaling pathway using the MDA cell line in the presence of 0.5 nM R1881 (AID 1259243). Further: nearly all actives have a fitted effect of over 50% in size. Further: potency means the concentration at half of the fitted maximal effect. The method in brief: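 MDA-kb2 human breast carcinoma cells carrying an MMTV-luciferase reporter (AR- and GR-responsive) were plated, rested 5 hr at 37C, dosed with compounds, then stimulated with 0.5 nM R1881 (final) for 16 hr; luminescence was read after ONE-Glo.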
Androgen receptor (Homo sapiens), sequence (P10275 whole entry, looked up): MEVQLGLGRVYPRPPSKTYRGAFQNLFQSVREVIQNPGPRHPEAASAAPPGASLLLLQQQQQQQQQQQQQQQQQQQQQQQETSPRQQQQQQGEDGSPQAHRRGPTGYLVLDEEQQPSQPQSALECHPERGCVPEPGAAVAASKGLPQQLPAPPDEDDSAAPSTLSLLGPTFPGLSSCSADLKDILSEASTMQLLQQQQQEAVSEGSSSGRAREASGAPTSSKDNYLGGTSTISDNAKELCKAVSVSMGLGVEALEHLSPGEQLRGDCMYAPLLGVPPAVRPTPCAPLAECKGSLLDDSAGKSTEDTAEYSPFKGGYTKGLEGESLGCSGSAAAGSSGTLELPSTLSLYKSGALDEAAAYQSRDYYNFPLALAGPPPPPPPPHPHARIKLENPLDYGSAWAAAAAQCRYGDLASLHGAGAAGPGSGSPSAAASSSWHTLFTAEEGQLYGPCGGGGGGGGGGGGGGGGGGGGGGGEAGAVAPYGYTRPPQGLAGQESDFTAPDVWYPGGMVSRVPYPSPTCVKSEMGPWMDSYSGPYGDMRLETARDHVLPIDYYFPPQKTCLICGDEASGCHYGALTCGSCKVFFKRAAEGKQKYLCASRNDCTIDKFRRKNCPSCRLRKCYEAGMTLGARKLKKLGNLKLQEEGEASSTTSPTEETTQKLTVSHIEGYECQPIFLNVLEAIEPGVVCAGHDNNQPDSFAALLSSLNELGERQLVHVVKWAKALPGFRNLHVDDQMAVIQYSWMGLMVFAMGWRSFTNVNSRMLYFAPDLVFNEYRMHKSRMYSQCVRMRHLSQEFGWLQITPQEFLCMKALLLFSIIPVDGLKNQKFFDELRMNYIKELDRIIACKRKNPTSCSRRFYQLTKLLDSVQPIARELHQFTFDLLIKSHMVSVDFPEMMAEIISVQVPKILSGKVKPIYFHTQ

For experiment [4], the target named is Estrogen receptor (Homo sapiens) (UniProt P03372). Put plainly: qHTS assay to identify small molecule antagonists of the estrogen receptor alpha (ER-alpha) signaling pathway using the BG1 cell line in the presence of 0.1 nM 17-beta-estradiol (AID 1259244). Further: nearly all actives have a fitted effect of over 50% in size. Further: potency means the concentration at half of the fitted maximal effect. The method in brief: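 VM7Luc4E2 cells (endogenous full-length ER-alpha, stable 4xERE-luciferase) were grown 5 days in phenol red-free medium with charcoal-stripped FBS, then exposed 22 h at 37C to compounds plus 0.1 nM (final) 17beta-estradiol; ONE-Glo luminescence read-out.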
Estrogen receptor (Homo sapiens), sequence (P03372 whole entry, looked up): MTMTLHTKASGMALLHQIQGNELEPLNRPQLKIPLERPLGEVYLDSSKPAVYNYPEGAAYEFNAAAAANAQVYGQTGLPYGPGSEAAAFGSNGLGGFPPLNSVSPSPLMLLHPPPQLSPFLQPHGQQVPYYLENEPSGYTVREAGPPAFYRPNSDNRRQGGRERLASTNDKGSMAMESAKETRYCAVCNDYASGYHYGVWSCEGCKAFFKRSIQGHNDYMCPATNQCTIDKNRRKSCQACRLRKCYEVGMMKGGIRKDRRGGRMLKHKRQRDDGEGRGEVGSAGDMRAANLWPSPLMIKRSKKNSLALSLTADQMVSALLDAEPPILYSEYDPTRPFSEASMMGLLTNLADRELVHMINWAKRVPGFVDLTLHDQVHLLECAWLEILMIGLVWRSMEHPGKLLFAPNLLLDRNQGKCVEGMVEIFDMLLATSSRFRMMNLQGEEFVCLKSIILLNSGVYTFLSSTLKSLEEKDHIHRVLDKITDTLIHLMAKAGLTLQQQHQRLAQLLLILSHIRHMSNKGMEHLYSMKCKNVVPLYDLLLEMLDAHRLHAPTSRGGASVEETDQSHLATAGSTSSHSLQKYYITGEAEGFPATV

A short description of experiment [5]: qHTS assay to identify small molecule phospholipidosis (PLD) inducers (AID 1259344; active means well fitted curve in the direction sought with a large enough effect; an effect the other way counts as inactive or inconclusive). The method in brief:
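HepG2 cells on collagen I, attached 4 h at 37 C, were co-treated with compound and LipidTOX Red dye for 24 h at 37 C, then fixed with paraformaldehyde plus Hoechst 33342 and imaged by high-content microscopy for phospholipid accumulation.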

Experiment [6] in a line: qHTS assay to identify small molecule HDAC inhibitors (AID 1259364). Further: top concentration of the series differs between compounds; nearly all actives have a fitted effect of over 45% in size. The method in brief:
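Wild-type HCT-116 cells were plated overnight, exposed to compounds for 2 h at 37 °C, then given HDAC-Glo class I/II luminogenic reagent for 30 min at room temperature before luminescence was read.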

Experiment [7] is described as follows: qHTS assay to identify small molecule HDAC inhibitors - cell viability counter screen (AID 1259365). Further: nearly all actives have a fitted effect of over 50% in size. Further: potency means the concentration at half of the fitted maximal effect. The method in brief: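 Cytotoxicity was gauged in wild-type HCT-116 cells after a brief 2hr treatment with DMSO-dissolved compounds at 37C and 5% CO2, using CellTiter-Glo luminescence developed for 30min at room temperature.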
Experiment [8] in a line: qHTS assay to identify small molecule agonists of the sonic hedgehog signaling (Shh) pathway - cell viability counter screen (AID 1259366). Further: nearly all actives have a fitted effect of over 50% in size. Further: potency means the concentration at half of the fitted maximal effect. The method in brief: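 Stable Gli1-Luc NIH/3T3 clone, 2,000 cells/well. Compound exposure 24hr at 37C. Read-out: CellTiter-Fluor fluorescence.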
Experiment [9] in a line: qHTS assay to identify small molecule antagonists of the sonic hedgehog signaling (Shh) pathway - cell viability counter screen (AID 1259367). Further: nearly all actives have a fitted effect of over 55% in size. Further: potency means the concentration at half of the fitted maximal effect. The method in brief: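 NIH/3T3-derived Gli1-Luc reporter cells (2,000 per well) rested 4 hr at 37 C, then received DMSO compounds plus conditioned medium. After 23 hr of treatment, CellTiter-Fluor was added for 1 hr at 37C and fluorescence read.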

A short description of experiment [10]: qHTS assay to identify small molecule agonists of the sonic hedgehog signaling (Shh) pathway (AID 1259368; calls by dose curve; further: series mostly up to about 92 µM; nearly all actives have a fitted effect of over 15% in size). The method in brief: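 NIH/3T3-derived 3T3Gli1-Luc cells carrying a stably integrated Gli1 response element–firefly luciferase reporter were plated, left 4 hr at 37 C, then given compounds in DMSO for 24 hr. Luminescence was read 30 min after adding luciferase reagent.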

Experiment [11] is described as follows: qHTS assay to identify small molecule antagonists of the sonic hedgehog signaling (Shh) pathway (AID 1259369; calls by dose curve; further: nearly all actives have a fitted effect of over 45% in size; further: potency means the concentration at half of the fitted maximal effect). The method in brief:
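NIH/3T3-derived 3T3Gli1-Luc cells with stably integrated Gli1-Luc reporter were preincubated 4hr at 37 C, then given compounds in DMSO plus Shh conditioned medium and incubated 24hr. Firefly luciferase luminescence read after 30min reagent at room temperature.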

For experiment [12], the target named is Estrogen receptor beta (Homo sapiens) (UniProt Q92731). Put plainly: qHTS assay to identify small molecule antagonists of the estrogen receptor beta (ER-beta) signaling pathway (AID 1259378; active means well fitted inhibition curve with a large enough effect in the signal ratio in the repeat runs, not every such curve was filed as active; the % refers to the signal ratio; further: potency means the concentration at half of the fitted maximal effect). The method in brief: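 ER-beta-UAS-bla HEK293T (GripTite) cells in 2% charcoal-stripped FBS medium were preincubated 6 hr at 37C, dosed with compound, then stimulated with 1 nM E2 (final) for 16 hr; beta-lactamase reporter read by B/G FRET fluorescence after 2 hr substrate loading.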
Estrogen receptor beta (Homo sapiens), sequence (Q92731 whole entry, looked up): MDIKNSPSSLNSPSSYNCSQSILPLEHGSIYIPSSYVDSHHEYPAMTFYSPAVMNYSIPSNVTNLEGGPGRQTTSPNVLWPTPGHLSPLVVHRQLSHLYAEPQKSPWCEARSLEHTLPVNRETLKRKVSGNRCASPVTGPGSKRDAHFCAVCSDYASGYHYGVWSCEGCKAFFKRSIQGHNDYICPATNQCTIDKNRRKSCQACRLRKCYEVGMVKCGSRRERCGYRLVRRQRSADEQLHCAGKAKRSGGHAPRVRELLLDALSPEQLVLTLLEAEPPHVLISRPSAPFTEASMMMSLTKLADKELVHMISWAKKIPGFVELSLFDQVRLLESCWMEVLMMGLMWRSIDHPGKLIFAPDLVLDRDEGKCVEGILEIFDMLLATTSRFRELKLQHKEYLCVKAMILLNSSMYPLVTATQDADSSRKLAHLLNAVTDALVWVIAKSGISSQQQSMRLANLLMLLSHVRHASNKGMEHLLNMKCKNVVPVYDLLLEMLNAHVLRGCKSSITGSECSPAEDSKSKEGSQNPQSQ

Experiment [13] can be described thus: qHTS assay to identify small molecule agonists of the androgen receptor (AR) signaling pathway in the presence of an antagonist - cell viability counter screen (AID 1259379). Further: nearly all actives have a fitted effect of over 25% in size. Further: potency means the concentration at half of the fitted maximal effect. The method in brief:
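MDA-kb2 human breast carcinoma cells (stable MMTV-luciferase, AR/GR responsive) were seeded 3,000 cells/well, pre-incubated 5 hr at 37C without CO2, then given 3.0uM nilutamide and compounds at 15 concentrations for 16 hr. Viability was read by CellTiter-Fluor fluorescence.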

Experiment [14] is described as follows: qHTS assay to identify small molecule agonists of the estrogen receptor beta (ER-beta) signaling pathway - cell viability counter screen (AID 1259380). Further: nearly all actives have a fitted effect of over 30% in size. Further: potency means the concentration at half of the fitted maximal effect. The method in brief:
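ER-beta-UAS-bla HEK293T cells in medium with 2% charcoal-stripped FBS were preincubated 6 hr at 37C, dosed with compound in DMSO for 16 hr, then after the bla read, CellTiter-Glo was added for 30 min at room temperature; luminescence recorded.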

Experiment [15] has as its target Androgen receptor (Homo sapiens) (UniProt P10275). Briefly: qHTS assay to identify small molecule agonists of the androgen receptor (AR) signaling pathway in the presence of an antagonist (AID 1259381; calls by dose curve; further: nearly all actives have a fitted effect of over 15% in size). The method in brief: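 MDA-kb2 human breast carcinoma cells carrying an MMTV-luciferase reporter (AR- and GR-responsive) were treated with compounds at 15 concentrations plus 3.0uM final nilutamide for 16hr at 37C without CO2; luminescence was read after ONE-Glo addition.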

Experiment [16] is described as follows: qHTS assay to identify small molecule antagonists of the estrogen receptor beta (ER-beta) signaling pathway - cell viability counter screen (AID 1259382). Further: nearly all actives have a fitted effect of over 55% in size. Further: potency means the concentration at half of the fitted maximal effect. The method in brief:
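ER-beta-UAS-bla HEK293T cells (2,000/well, 2% charcoal-stripped FBS) were pre-incubated 6 hr at 37C, then given compound plus 1nM final 17-beta-estradiol for 16 hr. Viability was read in the same wells by CellTiter-Glo luminescence after 30 min at room temperature.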

The target in experiment [17] is Estrogen receptor (Homo sapiens) (UniProt P03372). Put plainly: qHTS assay to identify small molecule agonists of the estrogen receptor alpha (ER-alpha) signaling pathway in the presence of an antagonist (AID 1259383; calls by dose curve; further: top concentration of the series differs between compounds; nearly all actives have a fitted effect of over 15% in size). The method in brief:
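VM7Luc4E2 cells (endogenous full-length ER-alpha, 4×ERE-luciferase) were precultured 5 days in phenol red-free medium with 10% charcoal-stripped FBS, given 10.0nM ICI-182,780 (final), then treated with compounds at 15 concentrations for 22hr at 37C; luminescence read with ONE-Glo.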

The nature of experiment [18]: qHTS assay to identify small molecule agonists or antagonists of the thyroid stimulating hormone receptor (TSHR) signaling pathway - wild type cell line counter screen (AID 1259384; calls by dose curve). The method in brief: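 Wild-type HEK293 cells were plated 18 h at 37 C/5% CO2, pin-dosed with compound plus Ro20-1724 medium, held 30 min at room temperature, then given cAMP-d2 and anti-cAMP-cryptate; fluorescence was read after 1 h. Fifteen concentrations, triplicate.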

Experiment [19] can be described thus: A CellTox Green Cytotoxicity Assay to monitor cytotoxicity in HepG2 cells - 8 hour (AID 1224890). Further: nearly all actives have a fitted effect of over 45% in size. Further: potency means the concentration at half of the fitted maximal effect. The method in brief:
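HepG2 cells were seeded together with the CellTox Green dye at 600 cells/well, left 5 h at 37 C/5% CO2, then given compounds in DMSO. Fluorescence from dye bound to dead-cell DNA was read repeatedly over 40 h of treatment at 37 C.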

Experiment [20] deals with Estrogen receptor beta (Homo sapiens) (UniProt Q92731). Put plainly: qHTS assay to identify small molecule agonists of the estrogen receptor beta (ER-beta) signaling pathway (AID 1259377; active means well fitted activation curve with a large enough effect in the signal ratio in the repeat runs, not every such curve was filed as active; the % refers to the signal ratio). The method in brief: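 Measured by fluorescence intensity from a B/G FRET beta-lactamase substrate (2 h, room temperature) in ER-beta-UAS-bla HEK293T cells treated with DMSO-dissolved compounds for 16 hr at 37C and 5% CO2.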

On to `Cc1cn([C@H]2C[C@H](F)[C@@H](CO)O2)c(=O)[nH]c1=O`, for which the Potency entry in experiment [1], in [2], in experiment [3], in experiment [4], in [5] and in experiment [6] was “inactive” throughout. Besides, the Potency entry in experiment [7], in [8], in [9], in experiment [10], in [11] and in [12] was “inactive” throughout. Further, the Potency entry in experiment [13], in [14], in experiment [15], in experiment [16], in [17] and in [18] was “inactive” throughout.

As to `CCC1CCC(CCC(=O)O)C1` (stereo not given), the Potency entry in experiment [19], in [1], in [6], in [7], in experiment [9] and in experiment [10] was “inactive” each time. Further, the Potency entry in [11], in experiment [13] and in experiment [18] was “inactive” in each case.

Regarding `O=[N+]([O-])C1(Br)COCOC1`, the Potency result in experiment [1], in experiment [4], in experiment [6], in [7], in experiment [10] and in experiment [12] was “inactive” in each case. Also, the Potency result in experiment [13], in experiment [16], in experiment [17] and in [18] was “inactive” each time. Moreover, the Potency in [11] was 43.3 µM (active).

As to `CCN(CC)C(=O)/C(C#N)=C/c1cc(O)c(O)c([N+](=O)[O-])c1`, the Potency entry in experiment [19], in experiment [4], in [5], in experiment [7], in [8] and in [10] was “inactive” throughout. The Potency result in experiment [11], in [20], in experiment [14], in experiment [15], in [16] and in experiment [17] was “inactive” each time. Besides, the Potency entry in experiment [18] is “inactive”. Moreover, the Potency in [3] and in [13] was 23.7 µM (active) throughout.

As for `CCCCCCC(O)CCOC(C)=O` (stereo not given), the Potency entry in experiment [19], in [1], in experiment [4], in experiment [7], in experiment [8] and in experiment [9] was “inactive” each time. In addition, the Potency result in experiment [10], in experiment [11], in [20], in [12], in [13] and in [14] was “inactive” throughout. In addition, the Potency result in [16], in [17] and in [18] was “inactive” each time.

For the compound `O=C1c2ccccc2C(=O)c2c(O)ccc(O)c21`, the Potency in experiment [19] is 21.9 µM (active). The Potency entry in experiment [2], in [7], in experiment [8], in [9], in experiment [10] and in experiment [14] was “inactive” throughout. Also, the Potency result in [16] is “inactive”.

Take `CCCCCCCC/C=C/C(=O)O`: the Potency entry in experiment [19], in experiment [1], in experiment [6], in [7], in [8] and in experiment [9] was “inactive” throughout. In addition, the Potency result in experiment [10], in [11], in experiment [20], in [13] and in [18] was “inactive” in each case.

Take `CO[C@@H]1[C@@H](OC)[C@H](C)[C@@](O)(CC(=O)O)O[C@H]1[C@H](C)[C@H]1O[C@@]2(CC[C@@](C)([C@H]3CC[C@@](C)([C@@H]4O[C@@H]([C@H]5O[C@](C)(O)[C@H](C)C[C@@H]5C)C[C@@H]4OC4C[C@H](OC)[C@@H](OC)[C@H](C)O4)O3)O2)C[C@H](O)[C@H]1C` (stereo not given in full): the Potency is 3.35 µM (active) in experiment [1]; 1.68 µM (active) in experiment [2]; 11.9 µM (active) in experiment [4]; 4.22 µM (active) in experiment [8]; 3.76 µM (active) in experiment [9]; 0.211 µM (active) in experiment [11]. For the same compound, the Potency is 11.9 µM (active) in experiment [12], 1.68 µM (active) in experiment [13], 1.88 µM (active) in experiment [14] and 2.66 µM (active) in experiment [16]. Moreover, the Potency entry in experiment [5], in experiment [7], in experiment [10], in experiment [20], in experiment [17] and in experiment [18] was “inactive” each time.

In the case of `CCN(Cc1cccc(S(=O)(=O)O)c1)c1ccc(C(=C2C=CC(=[N+](CC)Cc3cccc(S(=O)(=O)O)c3)C=C2)c2ccccc2S(=O)(=O)[O-])cc1`, the Potency entry in [19], in [10], in [20], in [12] and in experiment [17] was “inactive” throughout. Moreover, the Potency in experiment [1] is 19.4 µM (active); in [4] it was 12.2 µM (active); in experiment [7] it was 12.2 µM (active); in experiment [8] it was 27.4 µM (active); in experiment [9] it was 17.3 µM (active); in [11], 3.08 µM (active). In experiment [13], the Potency is 17.3 µM (active).

Values taken from PubChem BioAssay (Tox21).
